PubChem BioAssay AID602449 (Sanford-Burnham Center for Chemical Genomics, 2012)
Screen size: about 360,000 compounds; about 5,000 (1.4%) were called active. The sample holds actives, similar compounds and a random draw of the others, so the mix is not that of the screen.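 The calls were made as follows: active = inhibition of 50% or more, scaled per plate between neutral and stimulator controls; inactive = the rest.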

Experiment: blockers of Ca2+-induced mitochondrial swelling – biochemical, isolated mouse mitochondria, absorbance, primary screen (AID 602449);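 also: 0% = DMSO wells given calcium and 100% = 1 mM EGTA wells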
Conditions: 30 min, at 10 µM, stronger effect = higher value

inhibition, active:
Cc1nn(C)cc1CNC(=O)Nc1ccc(Cl)cc1 92.2%, CC(C)CC(=O)N/C(N)=N/c1nc2ccccc2s1 81.8%, CC(C)OCCCNc1ncnc2c1[nH]c1ccc(F)cc12 88.4%, O=C(Nc1ccccc1)c1ccccc1NC(=O)C(F)(F)F 57.7%, CC(NC(=S)Nc1ccc(OC(F)F)cc1)c1ccc(F)cc1 (configuration not stated) 102%, O=C(Nc1cccc(S(=O)(=O)Nc2ccc(Cl)cc2)c1)c1ccc2c(c1)OCCO2 77.8%, Cc1nc2nc(SCC(=O)Nc3cccc(F)c3)[nH]c2cc1Br 63.9%, Cc1cc(C)cc(NC(=S)NCc2ccc(F)cc2)c1 50.1%, O=C(Nc1nc2ccc([N+](=O)[O-])cc2s1)c1ccc(S(=O)(=O)N2CCCc3ccccc32)cc1 78.1%, Cn1nccc1C(=O)NC1CCCc2c1cnn2-c1ccccc1F (configuration not stated) 102%, N#CCCN(C(=S)Nc1ccc(Cl)c(Cl)c1)C1CCCCC1 64.3%, C/C(=N\NC(=O)c1ccc(C)cc1)C1C(=O)c2ccccc2C1=O 57.8%

inhibition, inactive:
COC(=O)c1ccc(OCC(O)CN(CCO)CC(O)Cn2ccc3ccccc32)cc1 (configuration not stated) 0%, NNc1nc2c(Cl)cccc2s1 -0.9%, CCN(CC)S(=O)(=O)c1ccc(N2CCCC2)c(NS(=O)(=O)c2cccs2)c1 -2.4%, Cc1nccn1CCC1CCCCN1C(=O)CCc1nnc(-c2ccsc2)o1 (configuration not stated) -1.2%, O=C(CSc1n[nH]c(-c2cccnc2)n1)Nc1ccc(Cl)cc1 1.2%, CCN(CC)CCOC(=O)c1ccc(NC(=O)CNC(=O)c2ccccc2)cc1 -3.4%, CCCNC(=O)CN(Cc1ccccc1F)S(=O)(=O)c1ccc(C)cc1 1.8%, CCCOc1ccc(Cc2c(O)nc(SC)[nH]c2=O)cc1C 0.9%, COc1ccc(C(=O)COC(=O)CN2C(=O)C3CC=CCC3C2=O)c(OC)c1 (configuration not stated) -2.3%, O=S(=O)(O)c1cc2onnc2c2ccccc12 0.1%, CCc1ccc(CN(C)C(C)C(=O)Nc2ccc(S(=O)(=O)N3CCCC3)cc2)cc1 (configuration not stated) 0.2%, Cc1nnc(SC(C(=O)c2ccccc2)c2ccccc2)[nH]c1=O (configuration not stated) 1.4%, Cc1ccc(SCCSc2ncccn2)cc1 1.5%, COc1ccccc1C(=O)NC(=S)Nc1ccc(N2CCOCC2)cc1 -1.6%, COc1ccc(OCC(O)CNC(=O)Nc2ccc(Cl)cc2)cc1 (configuration not stated) 6.8%, COc1ccccc1Nc1ncc(C(C)=O)c(C)n1 -2.1%, CC(=O)Nc1cccc(-c2nc3ccccc3s2)c1C -0.5%, O=C(Nc1nnc(SCc2c(Cl)cccc2Cl)s1)C1CCCO1 (configuration not stated) -1.4%, CCOc1ccc(S(=O)(=O)Nc2nccs2)cc1 0.5%, COc1ccc(N(CC(=O)N2CCOCC2)S(=O)(=O)c2ccccc2)cc1Cl 1.3%, COc1ccccc1CSc1ncc(-c2ccc([N+](=O)[O-])cc2)[nH]1 24.2%, O=C(CN1CCCCCC1)Nc1ccc(S(=O)(=O)N2CCCCC2)cc1 0.7%, COC(=O)Cc1ccc(OCC(=O)Nc2ccc(OC(F)(F)F)cc2)cc1 0.1%, Cc1ccccc1C1CC(c2cccs2)=NN1S(C)(=O)=O (configuration not stated) -0.3%, Cc1cccc(NC(=O)NC2(C)CCS(=O)(=O)C2)c1 (configuration not stated) -3.1%, Cc1nc(Nc2ccccc2C)c2cnn(C)c2n1 -0.2%, CC(=O)c1c(C)oc2ccc(NS(=O)(=O)c3ccc(C(=O)O)cc3)cc12 0.1%, CC(=O)c1c(C)[nH]c(C(=O)CN2C(=O)NC(C)(C)C2=O)c1C -0.1%, Cc1cccc(C(=O)OC(C)CN2CCN(C)CC2)c1 (configuration not stated) -1.6%, O=C(NNC(=O)c1ccc(-n2cncn2)c([N+](=O)[O-])c1)c1ccccc1 -2.8%, O=C1c2ccccc2C(=O)C1C(=O)C1CC1 -0.9%, O=C(NCc1ccccc1Cl)NC(=O)c1csc([N+](=O)[O-])c1 1%, Cc1cc(C)c(C(=O)CSc2nc(C)cc(=O)[nH]2)c(C)c1 0.6%, O=C(NNC(=S)NCc1ccccc1)c1ccc(OC(F)F)cc1 -1.2%, Nc1[nH]c(C(=O)c2ccccc2)c(-c2ccc(Br)cc2)c1C(=O)NC1CC1 0.8%, COc1ccc(NC(=O)NCCN2CCN(c3ccc(C)cc3)CC2)c(Cl)c1 0.3%, Cc1ccc(C(=O)OCC(=O)NC2CCCCCCC2)cc1C -1.2%, COc1ccc(C)cc1Nc1n[n+](-c2ccccc2)c(-c2cccc(Cl)c2Cl)s1 1.4%, Nc1nnc(SCC(=O)NCC(=O)Nc2ccc(F)c(F)c2F)s1 -2.5%, CC12CN3CCN(CC(C3)/C1=N\NC(=O)c1ccccc1N)C2 2.6%, CCCCCOc1ccc(CSC2=NCCN2)cc1[N+](=O)[O-] -1.4%, Cc1ccc(NC(=O)NNC(=O)c2sccc2-n2cccc2)cc1 1.7%, CCN(CC)c1ccc(NC(=O)c2ccc(=O)[nH]c2)cc1S(=O)(=O)Nc1ccc(OC)cc1 -0.4%, Cc1cc(C)n(CCNS(=O)(=O)c2ccc(Cl)cc2)n1 0%, CC(NS(=O)(=O)c1ccc(Cl)cc1)C(=O)Nc1ccc2c(c1)OCCO2 (configuration not stated) -0.3%
